Measured values reported in PMC5700166.
Positions count from the first letter of the chain named.

Assays:
Assay in all cases: protein-binding microarray (PBM); PBM: ~300 nM protein, 6 mM HEPES pH 7.8, 80 mM KCl, 0.5 mM EDTA, 0.5 mM EGTA, 6% glycerol, 35 ng/ul poly-dIdC, 1% milk, 1 h, room temperature; Ap Aiptasia and Nv Nematostella (sea anemones) / Co Capsaspora / Aq Amphimedon (sponge) / Dm Drosophila / Hu human; RHD is the Rel homology domain; high values mean tight binding
Conditions in all cases: dsDNA, one strand shown
GST-Ap-NF-kB RHD = biological target: T1, GST-Ap-NF-kB RHD (Exaiptasia pallida (Aiptasia), UniProt A0A913YAJ5 2-422)
T1 sequence: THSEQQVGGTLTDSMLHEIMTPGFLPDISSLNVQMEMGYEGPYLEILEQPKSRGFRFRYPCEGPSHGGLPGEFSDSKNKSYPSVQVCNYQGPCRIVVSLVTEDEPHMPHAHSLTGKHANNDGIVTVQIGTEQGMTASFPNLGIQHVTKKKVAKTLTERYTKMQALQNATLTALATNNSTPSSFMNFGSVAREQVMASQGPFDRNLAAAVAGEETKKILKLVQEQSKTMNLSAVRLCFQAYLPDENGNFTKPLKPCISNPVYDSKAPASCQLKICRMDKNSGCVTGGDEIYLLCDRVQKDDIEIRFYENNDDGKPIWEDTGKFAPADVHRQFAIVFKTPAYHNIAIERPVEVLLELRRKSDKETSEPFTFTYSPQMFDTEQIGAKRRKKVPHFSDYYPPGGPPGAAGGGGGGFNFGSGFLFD

[1] = biological target: T2, GST-Nv-NF-kB (Cys allele) (Nematostella vectensis, UniProt E5G601 2-411)
T2 sequence: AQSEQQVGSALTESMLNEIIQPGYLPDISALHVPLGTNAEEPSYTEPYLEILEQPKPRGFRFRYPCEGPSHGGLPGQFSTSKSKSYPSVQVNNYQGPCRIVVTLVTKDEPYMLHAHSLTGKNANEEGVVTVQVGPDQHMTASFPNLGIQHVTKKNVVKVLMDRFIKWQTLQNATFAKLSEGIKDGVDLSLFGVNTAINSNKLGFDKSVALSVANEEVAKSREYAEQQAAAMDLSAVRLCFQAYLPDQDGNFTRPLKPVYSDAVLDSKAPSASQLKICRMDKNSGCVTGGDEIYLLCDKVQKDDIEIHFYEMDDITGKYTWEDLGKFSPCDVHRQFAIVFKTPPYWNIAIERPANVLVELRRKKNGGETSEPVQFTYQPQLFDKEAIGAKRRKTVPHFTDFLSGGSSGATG

[2] = biological target: T3, GST-Nv-NF-kB (Ser allele) (Nematostella vectensis, UniProt A7UNT2 2-411)
T3 sequence: T2 sequence with Q21R, C66S, S207N, E215Q, V217A, E225K, A268E, D399E

GST-Co-NF-kB = biological target: T4, GST-Co-NF-kB (Capsaspora owczarzaki, UniProt F1ARL5 200-546)
T4 sequence: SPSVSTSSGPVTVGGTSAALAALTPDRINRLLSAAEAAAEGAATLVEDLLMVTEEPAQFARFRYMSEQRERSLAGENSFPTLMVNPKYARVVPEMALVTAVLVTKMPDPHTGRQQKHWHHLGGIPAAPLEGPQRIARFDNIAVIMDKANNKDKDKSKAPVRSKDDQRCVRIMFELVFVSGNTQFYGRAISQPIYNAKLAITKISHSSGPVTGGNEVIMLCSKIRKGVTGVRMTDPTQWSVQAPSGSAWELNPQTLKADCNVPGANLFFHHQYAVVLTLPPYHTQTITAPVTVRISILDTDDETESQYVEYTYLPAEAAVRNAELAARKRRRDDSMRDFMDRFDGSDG

GST-Dm-Relish = biological target: T5, GST-Dm-Relish (Drosophila melanogaster, UniProt Q94527 99-473)
T5 sequence: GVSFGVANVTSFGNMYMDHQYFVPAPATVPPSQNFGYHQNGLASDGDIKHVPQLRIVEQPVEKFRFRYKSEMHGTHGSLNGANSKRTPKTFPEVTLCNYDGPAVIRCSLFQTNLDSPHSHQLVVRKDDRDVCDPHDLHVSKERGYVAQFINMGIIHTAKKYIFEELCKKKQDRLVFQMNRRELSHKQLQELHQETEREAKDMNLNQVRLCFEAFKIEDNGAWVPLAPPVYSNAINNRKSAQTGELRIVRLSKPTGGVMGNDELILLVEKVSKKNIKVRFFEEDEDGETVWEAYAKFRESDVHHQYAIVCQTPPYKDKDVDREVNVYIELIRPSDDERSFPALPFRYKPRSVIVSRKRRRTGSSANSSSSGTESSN

GST-Aq-NF-kB = biological target: T6, GST-Aq-NF-kB (Amphimedon queenslandica, UniProt A9Y5G7 2-389)
T6 sequence: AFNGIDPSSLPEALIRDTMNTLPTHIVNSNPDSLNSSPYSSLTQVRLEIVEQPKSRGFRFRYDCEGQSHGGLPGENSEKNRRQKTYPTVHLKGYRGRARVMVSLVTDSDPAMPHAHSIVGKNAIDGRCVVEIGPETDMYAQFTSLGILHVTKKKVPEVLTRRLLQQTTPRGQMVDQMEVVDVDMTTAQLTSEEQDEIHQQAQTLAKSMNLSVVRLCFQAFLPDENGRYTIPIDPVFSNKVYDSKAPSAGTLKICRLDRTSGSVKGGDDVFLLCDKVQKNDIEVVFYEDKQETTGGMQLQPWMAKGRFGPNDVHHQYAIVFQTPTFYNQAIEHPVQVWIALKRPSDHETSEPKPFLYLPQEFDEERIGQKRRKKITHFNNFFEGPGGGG

GST-Hu-p50 = GST-Hu-p50 (Homo sapiens, UniProt P19838 7-356)
Chain of GST-Hu-p50 (P19838 7-356): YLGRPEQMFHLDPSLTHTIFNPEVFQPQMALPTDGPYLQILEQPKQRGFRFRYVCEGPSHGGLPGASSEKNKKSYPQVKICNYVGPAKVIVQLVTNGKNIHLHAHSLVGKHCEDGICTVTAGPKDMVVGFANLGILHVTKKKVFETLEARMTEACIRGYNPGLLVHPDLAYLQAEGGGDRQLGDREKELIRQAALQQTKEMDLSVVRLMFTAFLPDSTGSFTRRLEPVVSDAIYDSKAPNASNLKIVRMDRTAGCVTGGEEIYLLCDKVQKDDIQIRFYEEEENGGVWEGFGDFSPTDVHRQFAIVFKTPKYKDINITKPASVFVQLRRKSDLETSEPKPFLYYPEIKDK

Sequence | binding signal (GST-Ap-NF-kB RHD) | binding signal [1] | binding signal [2] | binding signal (GST-Co-NF-kB) | binding signal (GST-Dm-Relish) | binding signal (GST-Aq-NF-kB) | binding signal (GST-Hu-p50)
CCGATTAACATCAGGGAAAAATATGATGTTAATCGGGTCTTGATTCGCTTGACGCTGCTG | 3.68 z-score | 5.51 z-score | 7.16 z-score | 5.79 z-score | 2.03 z-score | 5.19 z-score | 4.2 z-score
CCGATTAACATCAGGGGGATACATGATGTTAATCGGGTCTTGATTCGCTTGACGCTGCTG | 5.54 z-score | 4.96 z-score | 5.54 z-score | 6.27 z-score | 3.6 z-score | 4.35 z-score | 5.05 z-score
CCGATTAACATCAAAGCTTCCCCTGATGTTAATCGGGTCTTGATTCGCTTGACGCTGCTG | 5.17 z-score | 6.28 z-score | 7.74 z-score | 7.56 z-score | 3.8 z-score | 4.64 z-score | 5.4 z-score
CCGATTAACATCAAAGGACCCCCTGATGTTAATCGGGTCTTGATTCGCTTGACGCTGCTG | 4.81 z-score | 2.82 z-score | 3.92 z-score | 2.19 z-score | 4.18 z-score | 3.79 z-score | 3.2 z-score
CCGATTAACATCAAAATTACCCATGATGTTAATCGGGTCTTGATTCGCTTGACGCTGCTG | 2.8 z-score | 4.69 z-score | 4.25 z-score | 2.84 z-score | 4.11 z-score | 4.84 z-score | 4.15 z-score
CCGATTAACATCAGGAAAACCCCTGATGTTAATCGGGTCTTGATTCGCTTGACGCTGCTG | 8.2 z-score | 8.89 z-score | 6.66 z-score | 2.41 z-score | 8.77 z-score | 9.24 z-score | 7.4 z-score
CCGATTAACATCAAAAACCCCCATGATGTTAATCGGGTCTTGATTCGCTTGACGCTGCTG | 9.51 z-score | 8.21 z-score | 9 z-score | 3.93 z-score | 9.82 z-score | 7.68 z-score | 7.91 z-score
CCGATTAACATCAGAATCCCCCCTGATGTTAATCGGGTCTTGATTCGCTTGACGCTGCTG | 9.22 z-score | 7.84 z-score | 8.55 z-score | 7.63 z-score | 8.81 z-score | 7.37 z-score | 7.06 z-score
CCGATTAACATCAGGGAAGTCCCTGATGTTAATCGGGTCTTGATTCGCTTGACGCTGCTG | 9.31 z-score | 11.7 z-score | 9.19 z-score | 1.97 z-score | 10.4 z-score | 10.2 z-score | 6.58 z-score
CCGATTAACATCAGGGGGAGAACTGATGTTAATCGGGTCTTGATTCGCTTGACGCTGCTG | 6.04 z-score | 5.02 z-score | 6.45 z-score | 7.22 z-score | 6.51 z-score | 4.8 z-score | 5.85 z-score
CCGATTAACATCAAATATCCCCATGATGTTAATCGGGTCTTGATTCGCTTGACGCTGCTG | 6.82 z-score | 6.83 z-score | 7.36 z-score | 4.59 z-score | 4.81 z-score | 4.67 z-score | 5.18 z-score
CCGATTAACATCAAAAAATTCCCTGATGTTAATCGGGTCTTGATTCGCTTGACGCTGCTG | 6.84 z-score | 10.3 z-score | 9.33 z-score | 5.79 z-score | 8.53 z-score | 8.5 z-score | 6.48 z-score
CCGATTAACATCAAAGAATCCCCTGATGTTAATCGGGTCTTGATTCGCTTGACGCTGCTG | 8.71 z-score | 9.68 z-score | 11.8 z-score | 4.06 z-score | 9.1 z-score | 6.89 z-score | 7.06 z-score
CCGATTAACATCAAGGGGGTATCTGATGTTAATCGGGTCTTGATTCGCTTGACGCTGCTG | 6.66 z-score | 4.44 z-score | 4.28 z-score | 3.26 z-score | 3.38 z-score | 4.34 z-score | 4.61 z-score
CCGATTAACATCAGGGGGTTGACTGATGTTAATCGGGTCTTGATTCGCTTGACGCTGCTG | 4.64 z-score | 3.2 z-score | 3.62 z-score | 1.93 z-score | 4.51 z-score | 3.95 z-score | 4.25 z-score
CCGATTAACATCACTATATCCCCTGATGTTAATCGGGTCTTGATTCGCTTGACGCTGCTG | 4.49 z-score | 4.08 z-score | 5.9 z-score | 3.51 z-score | 2.01 z-score | 2.75 z-score | 3.18 z-score
CCGATTAACATCAGGGGAATGCATGATGTTAATCGGGTCTTGATTCGCTTGACGCTGCTG | 5.82 z-score | 7.06 z-score | 7.76 z-score | 5.53 z-score | 3.2 z-score | 4.86 z-score | 5.41 z-score
CCGATTAACATCAGGGGATATTATGATGTTAATCGGGTCTTGATTCGCTTGACGCTGCTG | 7.99 z-score | 7.96 z-score | 9.17 z-score | 4.65 z-score | 6.28 z-score | 6.34 z-score | 6.06 z-score
CCGATTAACATCAATTTACCCCCTGATGTTAATCGGGTCTTGATTCGCTTGACGCTGCTG | 6.21 z-score | 4.95 z-score | 6.18 z-score | 8.79 z-score | 3.42 z-score | 4.56 z-score | 5.04 z-score
CCGATTAACATCAGGGGAATCAATGATGTTAATCGGGTCTTGATTCGCTTGACGCTGCTG | 5.46 z-score | 6.47 z-score | 8.04 z-score | 5.78 z-score | 5.48 z-score | 4.26 z-score | 4.98 z-score
CCGATTAACATCAACAAACCCCCTGATGTTAATCGGGTCTTGATTCGCTTGACGCTGCTG | 6.74 z-score | 5.37 z-score | 6.79 z-score | 2.52 z-score | 7.26 z-score | 5.03 z-score | 6.59 z-score
CCGATTAACATCAAAAACTCCCCTGATGTTAATCGGGTCTTGATTCGCTTGACGCTGCTG | 9.29 z-score | 8.96 z-score | 9.57 z-score | 6.91 z-score | 8.62 z-score | 8.06 z-score | 6.46 z-score
CCGATTAACATCAGGGAATCTACTGATGTTAATCGGGTCTTGATTCGCTTGACGCTGCTG | 2.43 z-score | 3.44 z-score | 3.68 z-score | 1.94 z-score | 4.76 z-score | 4.82 z-score | 2.96 z-score
CCGATTAACATCAGGGAAATACCTGATGTTAATCGGGTCTTGATTCGCTTGACGCTGCTG | 6 z-score | 8.81 z-score | 6.78 z-score | 3.06 z-score | 8.42 z-score | 9.82 z-score | 5.57 z-score
